Laboratory results from PubChem BioAssay (Tox21).
Results filed as inconclusive are left out. The source made the active and inactive calls. Unless noted, the call rests on the fitted dose curve; in most records, active means well fitted curve in the direction sought with a large enough effect in the repeat runs; inconclusive means weak or mixed curves; inactive means no such curve, though single readings can be large; an effect the other way counts as inactive or inconclusive.

Experiments:
[1] = qHTS assay to identify small molecule agonists of the estrogen receptor alpha (ER-alpha) signaling pathway in the presence of an antagonist - cell viability counter screen (AID 1259386);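 further: series mostly up to about 92 µM; cells exposed to compounds for 22 h at 37 °C before the viability read; nearly all actives have a fitted effect of over 30% in size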
In short: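 In this counter screen, compound effects on VM7Luc4E2 viability were tested in the presence of the antagonist ICI-182,780 at 10.0nM final. Compounds were dosed at 15 concentrations, exposure lasted 22hr, and the CellTiter-Fluor signal was read.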

[2] = target: Progesterone receptor (Homo sapiens) (UniProt P06401); assay: qHTS assay to identify small molecule agonists of the progesterone receptor (PR) signaling pathway (AID 1346784; calls by dose curve; further: nearly all actives have a fitted effect of over 30% in size)
In short: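 Beta-lactamase reporter read-out: after 16 hr compound treatment at 37C and a further 2 hr at room temperature with LiveBLAzer B/G FRET substrate, fluorescence was measured in PR-UAS-bla HEK 293T cells grown in 2% charcoal-stripped serum.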

[3] = target: Progesterone receptor (Homo sapiens) (UniProt P06401); assay: qHTS assay to identify small molecule antagonists of the progesterone receptor (PR) signaling pathway (AID 1346795; active means well fitted inhibition curve with a large enough effect in the signal ratio in the repeat runs, not every such curve was filed as active; the % refers to the signal ratio)
In short: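 Read-out is fluorescence from the LiveBLAzer B/G FRET substrate, cleaved by a UAS-controlled beta-lactamase in PR-UAS-bla HEK293T cells after 16 hr exposure to compound plus 1 nM promegestone (final), followed by 2 hr at room temperature.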

[4] = qHTS assay to identify small molecule antagonists of the progesterone receptor (PR) signaling pathway - cell viability counter screen (AID 1346798);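 further: HEK293T PR-UAS-bla cells stimulated with the agonist R5020; series mostly up to about 92 µM; nearly all actives have a fitted effect of over 50% in size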
In short: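 HEK293T PR-UAS-bla, 2% charcoal-stripped FBS; 4 hr pre-plate; cpd + R5020, 16 h 37C; LiveBLAzer read first; then CellTiter-Glo 30 min RT, luminescence.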

[5] = qHTS assay to identify small molecule agonists of the progesterone receptor (PR) signaling pathway - cell viability counter screen (AID 1346799; calls by dose curve; further: nearly all actives have a fitted effect of over 45% in size)
In short: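 Luminescence from CellTiter-Glo, added after the beta-lactamase FRET read in the same wells, gave cytotoxicity in PR-UAS-bla HEK293T cells treated with compounds for 16 hr at 37C.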

[6] = qHTS assay to identify small molecule antagonists of the TGF-beta/Smad signaling pathway - cell viability counter screen (AID 1346824); further: nearly all actives have a fitted effect of over 50% in size
In short: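 Cytotoxicity counter-screen run in the same wells as the beta-lactamase Smad reporter read: CellTiter-Glo luminescence after 30 min at room temperature. HEK 293T SBE-bla cells had 5 hr compound exposure at 37 C with TGF-beta1 (0.25 ng/mL stock).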

[7] = qHTS assay to identify small molecule agonists of the TGF-beta/Smad signaling pathway - cell viability counter screen (AID 1346829); further: top concentration of the series differs between compounds; nearly all actives have a fitted effect of over 45% in size
In short: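 Here the cytotoxicity of library compounds is measured in SBE-bla HEK 293T cells treated for 5 hr, using CellTiter-Glo added to wells already read for the beta-lactamase reporter.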

[8] = qHTS assay to identify small molecule agonists of the TGF-beta/Smad signaling pathway (AID 1346859; active means well fitted activation curve with a large enough effect in the signal ratio in the repeat runs, not every such curve was filed as active; the % refers to the signal ratio; further: series mostly up to about 77 µM)
In short: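 SBE-bla HEK 293T, 4,000 cells/well, plated o/n; cpd in DMSO, 5 hr, 37 C/5% CO2; B/G FRET substrate 2 hr RT; ex 405, em 460/530 nm.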

[9] = target: Thyrotropin-releasing hormone receptor (Homo sapiens) (UniProt P34981); assay: qHTS assay to identify small molecule antagonists of the thyrotropin-releasing hormone receptor (TRHR) signaling pathway (AID 1346877; active means well fitted inhibition curve with a large enough effect in the repeat runs, not every such curve was filed as active; further: series mostly up to about 51 µM)
In short: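 Kinetic fluorescence (3 min, 1 s resolution) following stimulation with TRH at 1 nM final; HEK293 cells bearing human TRHR; 5 min compound preincubation at RT; concentration-response over 15 points, triplicates.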

[10] = target: Thyrotropin-releasing hormone receptor (Homo sapiens) (UniProt P34981); assay: qHTS assay to identify small molecule agonists of the thyrotropin-releasing hormone receptor (TRHR) signaling pathway (AID 1346891; calls by dose curve; further: series mostly up to about 58 µM)
In short: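 Intracellular calcium rise, read as fluorescence every second for 3 min, served as the agonist signal in dye-loaded HEK293 cells expressing TRHR; each compound ran at 15 concentrations in triplicate.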

[11] = Human pregnane X receptor (PXR) small molecule agonists, qHTS cell viability counter screen (AID 1346977); further: nearly all actives have a fitted effect of over 50% in size
In short: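 PXR-Luc HepG2, 2,000 cells/well, 5% charcoal-stripped FBS; 5hr settle; cpd 24hr, 37C/5% CO2; CellTiter-Fluor at 23hr, read 1hr later (fluorescence).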

[12] = Caspase-3/7 induction in HepG2 cells by small molecules, qHTS assay (AID 1346978); further: nearly all actives have a fitted effect of over 15% in size
In short: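 Caspase-3/7 induction was measured by Caspase-Glo 3/7 luminescence (30 min, room temperature) after a 17 hr compound exposure of wild-type HepG2 cells seeded at 2,000 per well and pre-incubated 5 hr.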

[13] = Caspase-3/7 induction in CHO-K1 cells by small molecules, qHTS cell viability counter screen (AID 1346979); further: nearly all actives have a fitted effect of over 35% in size
In short: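 Cells (CHO-K1, wild type) are plated at 1,500 per well and incubated 5hr. Test compounds in DMSO are then pinned in, followed by 16hr at 37C and 5% CO2. Viability is read by CellTiter-Fluor fluorescence after 1hr.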

[14] = Caspase-3/7 induction in CHO-K1 cells by small molecules, qHTS assay (AID 1346980); further: nearly all actives have a fitted effect of over 15% in size
In short: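 Luminescent Caspase-Glo 3/7 read (30min, room temperature) quantified apoptosis induction. Cells were wild-type CHO-K1, treated with compound for 17hr at 37 C and 5% CO2.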

[15] = Caspase-3/7 induction in HepG2 cells by small molecules, qHTS cell viability counter screen (AID 1346981); further: series mostly up to about 92 µM; nearly all actives have a fitted effect of over 30% in size
In short: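 In this quantitative HTS counter screen, compounds delivered in DMSO were left on unmodified HepG2 cells for 16 hr at 37 C. Viability was then determined fluorometrically with CellTiter-Fluor, in parallel with caspase-3/7 induction in the same wells.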

[16] = target: Cytochrome P450 2D6 (Homo sapiens) (UniProt P10635); assay: Cytochrome P450 Family 2 Subfamily D Member 6 (CYP2D6) small molecule antagonists: luciferase reporter qHTS assay (AID 1671196); further: series mostly up to about 120 µM; nearly all actives have a fitted effect of over 50% in size
In short: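 Test chemicals meet CYP2D6 plus proluciferin substrate (10 min, RT); NADPH regenerating solution then drives turnover for 1 h. Detection reagent halts the reaction; luminescence measured after 20 min.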

[17] = target: Nuclear receptor subfamily 1 group I member 2 (Rattus norvegicus) (UniProt Q9R1A7); assay: Rat pregnane X receptor (rPXR) activation by small molecules, qHTS assay (AID 1346983); settings: rPXR luciferase reporter cells, One-Glo luminescence, 24 h; max activation: stronger effect = higher value; further: nearly all actives have a fitted effect of over 20% in size
In short: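 Luminescent readout (One-Glo luciferase, 30 min room temperature) followed 24 hr compound treatment at 37 C of rPXR cells plated 2,000 per well and preincubated 5hr; qHTS format with compounds delivered in DMSO.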

[18] = target: Nuclear receptor subfamily 1 group I member 2 (Homo sapiens) (UniProt O75469); assay: CYP3A4 induction through human pregnane X receptor (PXR) by small molecules, qHTS assay (AID 1346984); further: nearly all actives have a fitted effect of over 40% in size
In short: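 Induction measured in HepG2-based DPX-2 cells co-expressing human PXR and a CYP3A4 promoter-driven luciferase. After a 24-hour compound exposure, cells received CYP3A4 luciferin substrate at 3uM final for 3 hours, and light output was then recorded.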

[19] = target: Nuclear receptor subfamily 1 group I member 2 (Homo sapiens) (UniProt O75469); assay: Human pregnane X receptor (PXR) activation by small molecules, qHTS assay (AID 1346985); further: nearly all actives have a fitted effect of over 40% in size
In short: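 DPX-2 cells (HepG2 co-transfected with a PXR response element and a CYP3A4-promoter luciferase construct) were seeded at 2,000 per well, rested 5 hr at 37C, then exposed to DMSO-dissolved compounds for 24 hr. Activation was read as luciferase luminescence.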

[20] = target: Nuclear receptor subfamily 1 group I member 2 (Homo sapiens) (UniProt O75469); assay: Human pregnane X receptor (PXR) small molecule agonists, qHTS assay (AID 1346982); further: nearly all actives have a fitted effect of over 35% in size
In short: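 Reporter HepG2 cells expressing PXR-Luc are cultured in charcoal-stripped FBS (5%), treated with compounds for 24 hr at 37 C, and assayed by ONE-Glo luminescence after 30 min at room temperature.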
On the % scale 0 is the no-effect control and ±100 the full control effect.

Sequence of Cytochrome P450 2D6 (Homo sapiens) (P10635 whole entry, looked up): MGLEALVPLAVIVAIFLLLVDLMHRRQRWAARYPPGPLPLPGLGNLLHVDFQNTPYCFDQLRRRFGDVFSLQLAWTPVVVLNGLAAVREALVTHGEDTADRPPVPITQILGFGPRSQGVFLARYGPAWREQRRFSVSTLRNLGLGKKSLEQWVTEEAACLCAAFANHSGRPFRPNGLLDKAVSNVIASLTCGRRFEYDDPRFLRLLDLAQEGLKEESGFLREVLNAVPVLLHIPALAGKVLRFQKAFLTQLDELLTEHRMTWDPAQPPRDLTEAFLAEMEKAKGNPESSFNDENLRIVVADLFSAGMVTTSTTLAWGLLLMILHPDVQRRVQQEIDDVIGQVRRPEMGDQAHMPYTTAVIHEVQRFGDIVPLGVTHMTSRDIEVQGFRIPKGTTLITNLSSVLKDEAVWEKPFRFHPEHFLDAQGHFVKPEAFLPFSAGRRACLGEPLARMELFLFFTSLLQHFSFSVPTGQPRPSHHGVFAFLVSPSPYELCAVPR
Sequence of Thyrotropin-releasing hormone receptor (Homo sapiens) (P34981 whole entry, looked up): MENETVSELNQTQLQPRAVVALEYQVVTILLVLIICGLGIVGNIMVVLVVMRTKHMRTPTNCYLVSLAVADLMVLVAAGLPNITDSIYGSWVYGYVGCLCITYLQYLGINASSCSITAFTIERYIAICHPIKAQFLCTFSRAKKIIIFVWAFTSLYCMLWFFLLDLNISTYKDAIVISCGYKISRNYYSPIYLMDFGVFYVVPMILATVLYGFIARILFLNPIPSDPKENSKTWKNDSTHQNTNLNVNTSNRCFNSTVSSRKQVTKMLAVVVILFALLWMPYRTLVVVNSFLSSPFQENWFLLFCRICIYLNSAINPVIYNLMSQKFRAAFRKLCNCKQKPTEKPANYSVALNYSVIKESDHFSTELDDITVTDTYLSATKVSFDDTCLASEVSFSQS
Sequence of Progesterone receptor (Homo sapiens) (P06401 whole entry, looked up): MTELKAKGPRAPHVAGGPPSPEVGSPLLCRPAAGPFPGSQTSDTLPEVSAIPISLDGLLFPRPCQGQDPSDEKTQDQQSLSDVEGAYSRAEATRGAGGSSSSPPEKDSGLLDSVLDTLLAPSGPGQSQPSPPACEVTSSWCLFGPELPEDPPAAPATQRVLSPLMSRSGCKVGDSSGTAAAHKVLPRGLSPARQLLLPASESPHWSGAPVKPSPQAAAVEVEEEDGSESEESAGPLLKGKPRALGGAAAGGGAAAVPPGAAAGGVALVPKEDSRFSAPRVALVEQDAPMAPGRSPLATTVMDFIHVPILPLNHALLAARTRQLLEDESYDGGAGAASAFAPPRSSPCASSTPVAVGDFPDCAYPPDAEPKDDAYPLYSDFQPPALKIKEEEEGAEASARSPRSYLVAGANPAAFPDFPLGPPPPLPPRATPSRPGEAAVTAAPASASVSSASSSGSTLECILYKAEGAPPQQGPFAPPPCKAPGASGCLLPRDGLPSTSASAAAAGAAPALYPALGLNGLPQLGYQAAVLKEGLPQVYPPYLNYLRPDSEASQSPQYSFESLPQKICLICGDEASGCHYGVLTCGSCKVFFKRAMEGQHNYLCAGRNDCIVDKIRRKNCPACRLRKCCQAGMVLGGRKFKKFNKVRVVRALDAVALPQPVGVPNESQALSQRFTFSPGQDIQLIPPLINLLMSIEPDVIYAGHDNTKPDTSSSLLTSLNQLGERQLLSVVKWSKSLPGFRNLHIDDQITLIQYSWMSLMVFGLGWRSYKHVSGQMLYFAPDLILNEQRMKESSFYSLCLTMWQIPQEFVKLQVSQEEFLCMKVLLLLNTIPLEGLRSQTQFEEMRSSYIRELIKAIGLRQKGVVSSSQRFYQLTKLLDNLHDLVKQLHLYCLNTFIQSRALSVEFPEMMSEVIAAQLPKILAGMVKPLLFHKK
Sequence of Nuclear receptor subfamily 1 group I member 2 (Homo sapiens) (O75469 whole entry, looked up): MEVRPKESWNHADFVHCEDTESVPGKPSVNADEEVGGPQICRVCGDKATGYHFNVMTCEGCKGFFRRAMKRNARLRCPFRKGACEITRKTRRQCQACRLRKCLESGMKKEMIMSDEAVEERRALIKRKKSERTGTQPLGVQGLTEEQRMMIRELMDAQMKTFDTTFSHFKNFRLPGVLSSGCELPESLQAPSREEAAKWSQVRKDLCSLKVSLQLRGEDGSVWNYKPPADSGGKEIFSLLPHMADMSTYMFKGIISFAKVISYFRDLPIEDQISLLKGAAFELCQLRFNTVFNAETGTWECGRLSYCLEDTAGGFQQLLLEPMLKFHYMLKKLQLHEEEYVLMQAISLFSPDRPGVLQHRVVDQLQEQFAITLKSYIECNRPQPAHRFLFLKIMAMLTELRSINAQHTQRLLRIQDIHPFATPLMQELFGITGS
Sequence of Nuclear receptor subfamily 1 group I member 2 (Rattus norvegicus) (Q9R1A7 whole entry, looked up): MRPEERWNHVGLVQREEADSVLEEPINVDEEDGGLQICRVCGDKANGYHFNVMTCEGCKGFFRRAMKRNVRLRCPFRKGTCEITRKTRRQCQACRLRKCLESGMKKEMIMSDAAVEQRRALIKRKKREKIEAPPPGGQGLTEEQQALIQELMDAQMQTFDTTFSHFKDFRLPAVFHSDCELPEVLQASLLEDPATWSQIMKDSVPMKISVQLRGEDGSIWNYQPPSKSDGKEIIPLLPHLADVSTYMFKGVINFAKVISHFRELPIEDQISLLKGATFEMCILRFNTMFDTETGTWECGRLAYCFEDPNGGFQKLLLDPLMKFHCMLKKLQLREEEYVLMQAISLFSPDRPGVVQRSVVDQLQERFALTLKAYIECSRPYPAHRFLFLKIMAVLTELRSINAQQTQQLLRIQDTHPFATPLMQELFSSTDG

CC(C)(CO)[N+](=O)[O-]
inactive: Potency [1] | Potency [2] | Potency [3] | Potency [4] | Potency [5] | Potency [6] | outcome [7] | Potency [8] | outcome [9] | Potency [10] | Potency [11] | Potency [12] | Potency [13] | Potency [14] | Potency [15] | Potency [16]

CC(CSC(=O)c1ccccc1)C(=O)N1C[C@@H](Sc2ccccc2)C[C@H]1C(=O)O (stereo partly drawn)
inactive: activity change, negative = cytotoxicity [1] 3.85% [at 19 µM] | activation [2] -0.419% [at 19 µM] | activity change, negative = inhibition [3] 1.77% [at 18.9 µM] | activity change, negative = cytotoxicity [4] -8.73% [at 18.9 µM] | activity change, negative = cytotoxicity [5] -1.53% [at 19 µM] | viability change, negative = cytotoxic [6] -6.88% [at 15.8 µM] | activity change, negative = cytotoxicity [7] 4% [at 15.8 µM] | activation [8] 0.21% [at 15.8 µM] | activity, negative = inhibition [9] -5.47% [at 10.5 µM] | activation [10] -0.201% [at 11.8 µM] | activity change, negative = cytotoxicity [11] 14.3% [at 19 µM] | caspase activation [12] 0.287% [at 19 µM] | activity change, negative = cytotoxicity [13] -1.81% [at 19 µM] | caspase-3/7 activation [14] 0.0462% [at 19 µM] | activity change, negative = cytotoxicity [15] -2.03% [at 19 µM] | max activation [17] -2.82% | Potency [18] | Potency [19] | activity change, negative = inhibition [16] 2.02% [at 23.6 µM]

C[C@@H](c1ncncc1F)C(O)(Cn1cncn1)c1ccc(F)cc1F (stereo partly drawn)
inactive: Potency [1] | Potency [2] | Potency [3] | Potency [4] | Potency [5] | Potency [6] | outcome [7] | Potency [8] | outcome [9] | Potency [10] | Potency [11] | Potency [12] | Potency [13] | Potency [14] | Potency [15] | Potency [16]

O=C(O)CNCC(=O)O
inactive: activity change, negative = cytotoxicity [1] -4.75% [at 8.39 µM] | activation [2] 1.22% [at 8.39 µM] | activity change, negative = inhibition [3] 1.55% [at 8.39 µM] | activity change, negative = cytotoxicity [4] -2.59% [at 8.39 µM] | activity change, negative = cytotoxicity [5] 20.3% [at 8.39 µM] | viability change, negative = cytotoxic [6] 10.5% [at 6.97 µM] | activity change, negative = cytotoxicity [7] -7.04% [at 6.97 µM] | activation [8] 6.59% [at 6.97 µM] | activity, negative = inhibition [9] -17.8% [at 4.65 µM] | activation [10] 0.139% [at 5.23 µM] | activity change, negative = cytotoxicity [11] 4.27% [at 8.39 µM] | caspase activation [12] 2.93% [at 8.39 µM] | activity change, negative = cytotoxicity [13] 0.398% [at 8.39 µM] | caspase-3/7 activation [14] 0.331% [at 8.39 µM] | activity change, negative = cytotoxicity [15] 1.14% [at 8.39 µM] | activation [20] -2.51% [at 8.39 µM] | activity change, negative = inhibition [16] -0.567% [at 10.5 µM]
